# Data: PubChem BioAssay AID720649 (The Scripps Research Institute Molecular Screening Center, 2013)
# This is one part of the list. Active and inactive are the calls of the source. How the calls were made is not given here.
# Test: TO-PRO-1 dye complex inhibitors on d(CAG) DNA, dose response, counter-screen, biochemical, fluorescence, late stage (AID 720649)
# Conditions: d(CAG) DNA duplex TO-PRO-1 dye displacement
smiles,measurement,value
Cc1noc(NS(=O)(=O)c2ccc(NC(=O)c3oc4ccc(F)cc4c3C)cc2)c1C,IC50,4.19 µM (active)
